Measurements as given in PubChem BioAssay (NCATS).
Inconclusive results are not listed. The source made the active and inactive calls. Unless noted, calls follow the shape of the dose curve; as a rule, active = well fitted curve in the direction sought with a large enough effect; inconclusive = small, poorly fitted or top-dose-only effect, or another doubt; inactive = no such curve, though single readings can be large; an effect the other way counts as inactive or inconclusive.

Experiments:
[1] = target: Glucocorticoid receptor (Homo sapiens) (UniProt P04150); experiment: GR-GFP Redistribution (AID 450;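 active = compounds whose dose series gives a full or clear partial fitted curve of increased nuclear translocation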; also: potency is read from the fitted curve at half-maximal effect); conditions: U2OS GR-GFP nuclear translocation, laser cytometry, 2 h
[2] = target: Glucocorticoid receptor (Homo sapiens) (UniProt P04150); experiment: GR-EFC Redistribution (AID 451; calls by dose curve; also: potency is read from the fitted curve at half-maximal effect); conditions: CHO-K1 GR-EFC translocation, beta-gal luminescence, 2 h
In short: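 CHO-K1 cells expressing nuclear EA and GR-ED fragments of b-gal; compounds titrated up to 46 uM final, 2 h at 37 C. GR nuclear translocation read as complemented b-gal luminescence after 1 h RT detection.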

[3] = target: Mitogen-activated protein kinase 10 (Mus musculus) (UniProt Q61831); experiment: JNK3 AlphaScreen Assay (AID 530; active = well fitted curve in either direction with a large enough effect, not every such curve was filed as active;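 also: kinase came from lysate of stimulated human HepG2 cells; signal reports phosphorylation of biotinylated GST-cJun 1-79 at Ser73 with 10 µM ATP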); conditions: JNK3 lysate, c-Jun phosphorylation; series mostly up to 57.1 µM
In short: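 HepG2 lysate (IL-1b/TNFa pre-activated) + biotin-GST-cJun 1-79 + anti-pSer73 cJun; cpd titration, 15 min RT; ATP 10 uM start; Tris pH 7.6, MgCl2, DTT, vanadate; beads in EDTA buffer; AlphaScreen.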

[4] = target: 3',5'-cyclic-AMP phosphodiesterase 4B (Homo sapiens) (UniProt Q07343); experiment: qHTS Assay for Inhibitors of PDE-IV (AID 607; active = well fitted activation curve with a large enough effect in the main read-out, with a control signal flat, not every such curve was filed as active); conditions: HEK293 ACTOne CNG channel cells, membrane potential fluorescence; series mostly up to 22.9 µM
In short: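 Live HEK293 cells with a modified cyclic nucleotide-gated (CNG) channel report intracellular cAMP via membrane-potential dye fluorescence (ex 535/em 590 nm). Endogenous PDE-IV was targeted. Compounds were tested at up to 22.9 uM final; RO 20-1724 100 uM served as control.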

[5] = target: Cytochrome P450 3A4 (Homo sapiens) (UniProt P08684); experiment: qHTS Assay for Activators of Cytochrome P450 3A4 (AID 885); conditions: recombinant CYP3A4, Luciferin-PPXE luminescence, 60 min; series mostly up to 57.1 µM; also: nearly all actives have a fitted effect of over 65% in size
In short: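 Using 20nM recombinant human CYP3A4 in potassium phosphate (200mM), substrate Luciferin-PPXE at 25uM, luminescent luciferin detection followed a 60-min RT NADPH reaction; data scaled to 57 uM ketoconazole.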

[6] = target: DNA dC->dU-editing enzyme APOBEC-3G (Homo sapiens) (UniProt Q9HC16); experiment: qHTS for inhibitors of Vif-A3G interactions: Validation (AID 588379); conditions: Vif-A3G protein interaction assay; series mostly up to 46.1 µM
In short: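 Yellow fluorescence (Ex 488, Em 500-530) of Vif-coexpressing HeLa A3G-eYFP cells, scanned by Acumen cytometer, reports blocked A3G degradation. Cells plated at 700/well overnight at 37 deg C before compound addition, then a further overnight compound incubation at 37 deg C.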

[7] = test system: Zika virus NS2B-NS3 protease; experiment: Primary screen GU AMC qHTS for Zika virus inhibitors (AID 1347154); conditions: Zika NS2B-NS3 unlinked protease, AMC fluorogenic substrate; series mostly up to 54.1 µM; also: nearly all actives have a fitted effect of over 70% in size
In short: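 Unlinked Zika NS2B hydrophilic domain–NS3 protease complex at 25 nM in 10 mM Tris-HCl pH 8.0, 0.01% Tween 20, with an AMC peptide substrate. Fluorescence change (340/450 nm) over 15 min at room temperature, normalized to controls, fitted to 4-parameter Hill.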

[8] = Primary qHTS for small molecule stabilizers of the endoplasmic reticulum resident proteome: Secreted ER Calcium Modulated Protein (SERCaMP) assay (AID 1508630); conditions: SH-SY5Y GLuc-SERCaMP (Gaussia luciferase released on ER calcium loss) secretion, thapsigargin, luminescence; series mostly up to 38.4 µM
In short: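 The SH-SY5Y reporter protocol was run at 3 concentrations up to 38.3 uM (primary) or 11 concentrations (follow-up): 16 h compound, 100 nM thapsigargin for 4 h, then extracellular luciferase luminescence.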

[9] = target: Ubiquitin carboxyl-terminal hydrolase 1 (Homo sapiens) (UniProt O94782); experiment: Inhibitors of USP1/UAF1: Pilot qHTS (AID 504865); conditions: purified USP1/UAF1, Ub-rhodamine cleavage fluorescence; series mostly up to 114 µM;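 also: rhodamine fluorescence freed from ubiquitin-rhodamine substrate followed over time; top concentration of the series differs between compounds; nearly all actives have a fitted effect of over 35% in size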
In short: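 1nM USP1/UAF1 + cpd, 15 min RT; start w/ Ub-Rho 150nM final; kinetic FL 480/540 nm, 6 reads q60 s. Buffer 50mM HEPES pH 7.8, 0.5mM EDTA, 1mM TCEP, 0.01% Tween-20, 0.1 mg/ml BSA.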

[10] = target: Cytochrome P450 1A2 (Homo sapiens) (UniProt P05177); experiment: p450-cyp1a2 (AID 410; calls by dose curve); conditions: recombinant CYP1A2, luciferin-ME demethylation, luminescence; series mostly up to 57 µM
In short: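 20nM CYP1A2, 100uM Luciferin-ME (=Km), 100mM KPO4; cpd 10 min RT; +NADPH regen, 60 min RT; stop/detect 20 min; luminescence. Normalized to furafylline 57 uM = full inhibition.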

[11] = target: Cytochrome P450 2C9 (Homo sapiens) (UniProt P11712); experiment: qHTS Assay for Inhibitors and Substrates of Cytochrome P450 2C9 (AID 883); conditions: recombinant CYP2C9, luciferin-H luminescence, 60 min; series mostly up to 57.1 µM; also: nearly all actives have a fitted effect of over 60% in size
In short: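 Human CYP2C9 (10nM) with Luciferin-H at 100uM (its KM) in 25mM KPO4; compound preincubated 10 min at 37C, then NADPH regeneration for 60 min at 37C. Luciferin read by luminescence after detection reagent; normalized to 57uM sulphaphenazole as full inhibition.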

[12] = target: Cytochrome P450 3A4 (Homo sapiens) (UniProt P08684); experiment: qHTS Assay for Inhibitors and Substrates of Cytochrome P450 3A4 (AID 884); conditions: recombinant CYP3A4, Luciferin-PPXE luminescence; series mostly up to 57.1 µM; also: nearly all actives have a fitted effect of over 50% in size
In short: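 Luminescent readout of luciferin produced by CYP3A4 (20 nM) dealkylation of Luciferin-PPXE, 25 uM (its KM). NADPH-driven reaction ran 60 min at RT after 10 min compound preincubation; data scaled to 57 uM ketoconazole as 100% inhibition.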

[13] = target: Cytochrome P450 2D6 (Homo sapiens) (UniProt P10635); experiment: qHTS Assay for Inhibitors and Substrates of Cytochrome P450 2D6 (AID 891); conditions: recombinant CYP2D6, luciferin-ME EGE luminescence; series mostly up to 57.1 µM; also: potency is read from the fitted curve at half-maximal effect; nearly all actives have a fitted effect of over 60% in size
In short: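 Luminescent read-out of luciferin formed by 5 nM human CYP2D6 demethylating 30 uM Luciferin-ME EGE (Km level) over 60 min at room temperature after NADPH regeneration addition. Data normalized to full inhibition by 1.43 uM quinidine.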

[14] = target: Cytochrome P450 2C19 (Homo sapiens) (UniProt P33261); experiment: qHTS Assay for Inhibitors and Substrates of Cytochrome P450 2C19 (AID 899); conditions: recombinant CYP2C19, luciferin-H EGE luminescence; series mostly up to 57.1 µM; also: potency is read from the fitted curve at half-maximal effect; nearly all actives have a fitted effect of over 60% in size
In short: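 5 nM human CYP2C19 with 10uM Luciferin-H EGE (at KM) in 50mM KPO4, compound preincubated 10 min at 37C, then NADPH regeneration for 60 min at 37C. Luciferin read by luminescence after detection reagent; normalized to 57uM ketoconazole as full inhibition.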

Measured: Potency

Sequence of DNA dC->dU-editing enzyme APOBEC-3G (Homo sapiens) (Q9HC16 whole entry, looked up): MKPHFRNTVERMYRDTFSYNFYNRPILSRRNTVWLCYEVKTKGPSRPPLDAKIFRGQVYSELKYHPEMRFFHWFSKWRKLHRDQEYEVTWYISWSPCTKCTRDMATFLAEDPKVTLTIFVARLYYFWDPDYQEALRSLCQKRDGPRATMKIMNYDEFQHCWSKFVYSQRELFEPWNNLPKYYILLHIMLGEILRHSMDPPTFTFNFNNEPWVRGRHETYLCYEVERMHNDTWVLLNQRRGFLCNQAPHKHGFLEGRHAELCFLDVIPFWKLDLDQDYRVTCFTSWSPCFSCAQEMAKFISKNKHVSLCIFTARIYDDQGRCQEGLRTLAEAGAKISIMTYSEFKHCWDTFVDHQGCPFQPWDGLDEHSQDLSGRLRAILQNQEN
Sequence of Glucocorticoid receptor (Homo sapiens) (P04150 whole entry, looked up, the tested form may be a part): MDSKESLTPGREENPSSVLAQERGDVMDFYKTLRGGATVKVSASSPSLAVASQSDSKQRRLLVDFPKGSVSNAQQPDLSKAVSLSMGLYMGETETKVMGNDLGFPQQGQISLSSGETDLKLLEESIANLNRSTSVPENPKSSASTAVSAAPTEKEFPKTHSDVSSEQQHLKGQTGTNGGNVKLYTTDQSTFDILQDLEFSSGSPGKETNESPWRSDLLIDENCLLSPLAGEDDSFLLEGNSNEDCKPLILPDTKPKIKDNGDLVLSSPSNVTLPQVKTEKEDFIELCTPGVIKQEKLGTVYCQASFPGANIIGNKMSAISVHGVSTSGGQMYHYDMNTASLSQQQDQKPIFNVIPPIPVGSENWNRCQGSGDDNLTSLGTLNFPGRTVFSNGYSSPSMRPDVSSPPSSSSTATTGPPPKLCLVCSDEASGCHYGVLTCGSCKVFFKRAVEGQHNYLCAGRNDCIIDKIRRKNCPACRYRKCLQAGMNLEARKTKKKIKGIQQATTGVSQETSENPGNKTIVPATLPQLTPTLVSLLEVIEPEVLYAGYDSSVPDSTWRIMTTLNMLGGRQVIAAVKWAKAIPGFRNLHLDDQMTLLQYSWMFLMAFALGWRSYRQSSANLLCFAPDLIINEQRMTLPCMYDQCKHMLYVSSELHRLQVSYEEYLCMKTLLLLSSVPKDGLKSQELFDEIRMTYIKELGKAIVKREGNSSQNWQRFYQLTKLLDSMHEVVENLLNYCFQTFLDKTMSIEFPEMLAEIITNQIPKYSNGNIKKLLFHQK
Sequence of Ubiquitin carboxyl-terminal hydrolase 1 (Homo sapiens) (O94782 whole entry, looked up): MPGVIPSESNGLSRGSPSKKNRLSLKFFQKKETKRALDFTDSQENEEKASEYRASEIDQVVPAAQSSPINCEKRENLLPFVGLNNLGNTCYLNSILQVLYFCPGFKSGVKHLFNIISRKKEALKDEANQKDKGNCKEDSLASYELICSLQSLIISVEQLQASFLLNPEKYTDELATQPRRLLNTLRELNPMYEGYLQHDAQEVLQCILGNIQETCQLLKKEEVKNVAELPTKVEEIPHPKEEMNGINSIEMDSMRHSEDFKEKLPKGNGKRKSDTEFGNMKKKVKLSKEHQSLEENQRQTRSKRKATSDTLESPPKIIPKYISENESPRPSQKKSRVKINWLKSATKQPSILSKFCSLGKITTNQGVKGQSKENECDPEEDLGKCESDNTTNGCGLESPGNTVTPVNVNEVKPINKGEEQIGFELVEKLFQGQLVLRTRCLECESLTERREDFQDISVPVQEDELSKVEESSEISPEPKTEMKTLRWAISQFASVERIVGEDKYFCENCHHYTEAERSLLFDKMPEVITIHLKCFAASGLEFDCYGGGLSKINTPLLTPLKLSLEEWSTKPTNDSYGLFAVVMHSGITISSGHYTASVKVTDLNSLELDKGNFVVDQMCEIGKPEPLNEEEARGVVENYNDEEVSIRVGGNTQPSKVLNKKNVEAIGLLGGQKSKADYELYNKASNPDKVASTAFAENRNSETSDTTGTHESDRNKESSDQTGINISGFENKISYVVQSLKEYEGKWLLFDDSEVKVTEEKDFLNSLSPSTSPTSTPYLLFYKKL
Sequence of Cytochrome P450 3A4 (Homo sapiens) (P08684 whole entry, looked up): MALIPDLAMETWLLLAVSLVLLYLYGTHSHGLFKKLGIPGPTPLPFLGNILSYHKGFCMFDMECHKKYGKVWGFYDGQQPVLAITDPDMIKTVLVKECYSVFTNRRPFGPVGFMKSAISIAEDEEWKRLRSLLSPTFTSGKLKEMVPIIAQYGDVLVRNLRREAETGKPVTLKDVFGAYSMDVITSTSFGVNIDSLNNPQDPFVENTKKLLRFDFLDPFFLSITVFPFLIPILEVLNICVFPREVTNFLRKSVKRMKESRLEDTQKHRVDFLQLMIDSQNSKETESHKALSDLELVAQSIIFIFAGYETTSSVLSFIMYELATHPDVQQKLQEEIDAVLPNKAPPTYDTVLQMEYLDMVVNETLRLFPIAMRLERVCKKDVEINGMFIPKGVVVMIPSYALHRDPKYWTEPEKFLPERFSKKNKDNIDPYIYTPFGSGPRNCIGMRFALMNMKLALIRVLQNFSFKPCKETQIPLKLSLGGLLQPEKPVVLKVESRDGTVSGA
Sequence of 3',5'-cyclic-AMP phosphodiesterase 4B (Homo sapiens) (Q07343 whole entry, looked up): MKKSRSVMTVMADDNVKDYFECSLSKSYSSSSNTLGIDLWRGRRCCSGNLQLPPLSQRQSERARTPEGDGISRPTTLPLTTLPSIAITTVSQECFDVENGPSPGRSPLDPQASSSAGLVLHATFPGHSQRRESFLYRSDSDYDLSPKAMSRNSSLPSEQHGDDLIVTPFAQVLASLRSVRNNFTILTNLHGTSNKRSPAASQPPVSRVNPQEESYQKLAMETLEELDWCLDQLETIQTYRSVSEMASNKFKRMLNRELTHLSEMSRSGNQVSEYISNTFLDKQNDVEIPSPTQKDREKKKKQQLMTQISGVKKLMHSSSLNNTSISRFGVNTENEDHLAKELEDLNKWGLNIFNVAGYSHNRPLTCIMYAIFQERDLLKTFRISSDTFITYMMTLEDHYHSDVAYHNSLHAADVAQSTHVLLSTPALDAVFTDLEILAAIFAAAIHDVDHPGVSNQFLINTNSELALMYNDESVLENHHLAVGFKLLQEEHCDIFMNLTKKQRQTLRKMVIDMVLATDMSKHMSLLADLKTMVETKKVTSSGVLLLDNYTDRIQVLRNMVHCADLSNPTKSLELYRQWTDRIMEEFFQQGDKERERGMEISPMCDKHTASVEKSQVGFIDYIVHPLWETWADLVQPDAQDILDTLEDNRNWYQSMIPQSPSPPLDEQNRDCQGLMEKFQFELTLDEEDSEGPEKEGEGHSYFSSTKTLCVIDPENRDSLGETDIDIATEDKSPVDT
Sequence of Cytochrome P450 2D6 (Homo sapiens) (P10635 whole entry, looked up): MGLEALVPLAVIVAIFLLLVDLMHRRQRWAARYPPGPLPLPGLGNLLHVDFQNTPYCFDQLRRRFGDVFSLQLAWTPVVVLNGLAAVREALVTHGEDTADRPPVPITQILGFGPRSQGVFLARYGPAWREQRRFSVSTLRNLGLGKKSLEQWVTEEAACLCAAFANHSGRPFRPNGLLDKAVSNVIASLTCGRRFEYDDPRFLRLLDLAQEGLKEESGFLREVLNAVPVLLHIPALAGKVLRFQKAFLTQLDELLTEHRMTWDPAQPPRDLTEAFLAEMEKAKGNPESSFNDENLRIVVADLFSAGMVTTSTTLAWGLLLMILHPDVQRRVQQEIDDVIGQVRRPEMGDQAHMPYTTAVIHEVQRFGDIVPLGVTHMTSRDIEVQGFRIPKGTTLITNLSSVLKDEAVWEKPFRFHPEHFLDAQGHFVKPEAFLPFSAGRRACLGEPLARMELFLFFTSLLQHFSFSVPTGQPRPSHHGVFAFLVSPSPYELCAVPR
Sequence of Cytochrome P450 2C19 (Homo sapiens) (P33261 whole entry, looked up): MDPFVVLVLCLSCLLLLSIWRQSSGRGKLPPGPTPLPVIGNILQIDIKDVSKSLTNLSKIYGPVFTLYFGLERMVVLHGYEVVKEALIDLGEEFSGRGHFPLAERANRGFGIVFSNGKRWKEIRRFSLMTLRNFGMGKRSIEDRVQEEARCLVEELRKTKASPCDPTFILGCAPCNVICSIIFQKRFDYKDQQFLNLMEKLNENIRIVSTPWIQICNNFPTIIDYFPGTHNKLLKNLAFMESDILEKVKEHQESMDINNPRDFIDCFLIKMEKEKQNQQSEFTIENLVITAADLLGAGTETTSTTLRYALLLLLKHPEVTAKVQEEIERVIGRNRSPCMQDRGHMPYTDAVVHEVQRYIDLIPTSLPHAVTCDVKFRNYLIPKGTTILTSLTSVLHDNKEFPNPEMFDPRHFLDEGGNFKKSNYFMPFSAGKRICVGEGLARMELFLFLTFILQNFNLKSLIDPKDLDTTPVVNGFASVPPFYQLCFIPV
Sequence of Cytochrome P450 2C9 (Homo sapiens) (P11712 whole entry, looked up): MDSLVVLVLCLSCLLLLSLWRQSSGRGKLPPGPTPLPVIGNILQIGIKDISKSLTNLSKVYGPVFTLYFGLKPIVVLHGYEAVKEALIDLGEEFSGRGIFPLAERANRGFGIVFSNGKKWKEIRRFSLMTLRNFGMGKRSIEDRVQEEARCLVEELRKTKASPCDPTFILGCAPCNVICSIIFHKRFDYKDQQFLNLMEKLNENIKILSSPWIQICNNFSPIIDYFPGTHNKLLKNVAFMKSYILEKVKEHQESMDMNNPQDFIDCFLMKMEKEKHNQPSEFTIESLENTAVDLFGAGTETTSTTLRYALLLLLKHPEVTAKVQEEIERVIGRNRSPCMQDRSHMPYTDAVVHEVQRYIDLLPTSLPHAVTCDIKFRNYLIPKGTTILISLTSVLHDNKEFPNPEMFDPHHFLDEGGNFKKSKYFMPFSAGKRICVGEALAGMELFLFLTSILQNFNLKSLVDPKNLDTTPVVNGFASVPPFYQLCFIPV

COc1ccc(C(OCCN2CCC[C@@H](C(=O)O)C2)(c2ccc(OC)cc2)c2ccc(OC)cc2)cc1
inactive: [1] > 46 µM | [2] > 46 µM | [3] | [4] | [5] | [6] | [7] | [8]

COc1cc2c(cc1OC)C(c1ccc(N)cc1)=NNC(=O)C2
inactive: [1] > 46 µM | [2] > 46 µM | [3] | [4] | [5] | [6] | [7] | [8]

COc1ccc(NC(=O)c2ccc(-c3ccc(-c4noc(C)n4)cc3C)cc2)cc1OCCN(C)C
inactive: [1] > 46 µM | [2] > 46 µM | [3] | [5] | [6] | [7] | [8]

CC#CCOC(=O)C1=CCCN(C)C1
inactive: [1] > 46 µM | [2] > 46 µM | [3] | [4] | [9] | [6] | [7] | [8]

O=C(c1ccc2c(c1)OCO2)N1CCCCC1
inactive: [1] > 46 µM | [2] > 46 µM | [3] | [4] | [9] | [6] | [7] | [8]

O=C(O)CC/C=C\C[C@@H]1CO[C@H](c2ccccc2Cl)O[C@@H]1c1ccccc1O
inactive: [1] > 46 µM | [2] > 46 µM | [3] | [5] | [6] | [7] | [8]

CC(C)(C)c1cc(O)c(C(C)(C)C)cc1O
inactive: [1] > 46 µM | [2] > 46 µM | [6] | [7] | [8]

CCOC(=O)C1=C(C)NC(c2ccccc2)=C(C(=O)OCc2ccc([N+](=O)[O-])cc2)[C@@H]1C#Cc1ccccc1
inactive: [1] > 46 µM | [2] > 46 µM | [3] | [4] | [6] | [7] | [8]

Cn1ccc2cc(NC(=O)Nc3cccnc3)ccc21
inactive: [1] > 46 µM | [2] > 46 µM | [4] | [6] | [7] | [8]

CCCn1c(=O)[nH]c2nc(-c3ccc(S(=O)(=O)O)cc3)[nH]c2c1=O
active: [13] 7.94 µM
inactive: [10] | [2] > 46 µM | [3] | [11] | [12] | [9] | [6] | [7] | [8]

Cc1c(C(=O)NN2CCOCC2)nn(-c2ccc(Cl)cc2Cl)c1-c1ccc(I)cc1
active: [14] 7.94 µM
inactive: [1] > 46 µM | [2] > 46 µM | [3] | [4] | [6] | [7] | [8]
